Bioassay records deposited in PubChem by several laboratories.
BoNT A protease – BoNT/A light chain protease inhibitors, primary screen, biochemical, flow cytometry, MLPCN library. multiplex microsphere protease substrate cleavage. inhibition, % at 10 µM. Botulinum neurotoxin type A light chain protease (Clostridium botulinum A str. ATCC 3502). 360,000 tested, 0.17% active; also: plate controls were buffer without enzyme for full effect and enzyme alone for no effect
3CLpro inhibitor – SARS-CoV 3CLpro protease inhibitors, primary screen, biochemical, quenched FRET; inhibition, % at 6 µM; recombinant SARS-CoV 3CLpro, quenched FRET peptide cleavage; Replicase polyprotein 1ab (Severe acute respiratory syndrome coronavirus), P0C6X7; 290,000 tested, 0.14% active; AID 1706, 2009; in the data active = inhibition above about 12%
Autofluor counter – flagged as autofluorescent in microsphere protease counterscreen; 360,000 tested, 3.1% active; compound autofluorescence counterscreen, microsphere flow cytometry; stronger effect = higher value; fluorescence intensity (no concentration beside the values); AID 624483; in the data active = fluorescence intensity above about 16000; inconclusive = no clear call, values can overlap the other calls
Anthrax LF inh2 – Bacillus anthracis LF protease inhibitors, primary screen, biochemical, multiplex microsphere, MLPCN library. 360,000 tested, 0.12% active. inhibition, % at 10 µM. multiplex microsphere protease cleavage assay. Lethal factor (Bacillus anthracis), P15917. AID 588501, 2011; also: plate controls were buffer without enzyme for full effect and enzyme alone for no effect
BoNT-F LC inh – BoNT/F light chain protease inhibitors, primary screen, biochemical, flow cytometry, MLPCN library | Botulinum neurotoxin type F light chain protease (Clostridium botulinum) | Multiplex microsphere protease cleavage assay | inhibition, % at 10 µM | 360,000 tested, 0.22% active | AID 588497, 2011; in the data active = inhibition above about 35%, passing the limit was not always enough; inconclusive = no clear call, values can overlap the other calls; also: plate controls were buffer without enzyme for full effect and enzyme alone for no effect
VHR inh abs – VHR1 phosphatase inhibitors, primary screen, biochemical, absorbance, uHTS. 290,000 tested, 0.52% active. inhibition, % at 13.3 µM. recombinant VHR phosphatase, pNPP absorbance; in the data active = inhibition above about 50%
Target sequence (P51452 whole entry, looked up): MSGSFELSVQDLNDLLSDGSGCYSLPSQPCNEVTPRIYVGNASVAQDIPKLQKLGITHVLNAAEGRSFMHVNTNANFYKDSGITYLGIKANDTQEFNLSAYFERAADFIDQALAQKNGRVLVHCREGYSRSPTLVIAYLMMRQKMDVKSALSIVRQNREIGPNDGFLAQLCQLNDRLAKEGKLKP
* = called active by the depositor; ? = inconclusive; . = not tested or not shown. This is a sample that favours compounds with a hit; in the whole collection about 3.9% have one here. Rule as the data show it, unless noted: active = inhibition above about 30%; inconclusive = no clear call, values can overlap the other calls; inactive = below that.

SMILES | BoNT A protease | 3CLpro inhibitor | Autofluor counter | Anthrax LF inh2 | BoNT-F LC inh | VHR inh abs
O=C1C=C(NCc2ccccc2)C2(CCCCC2)O1 | 2.8 | 1.5 | 22250* | 0.7 | 3.7 | 28.0
Cc1ccc(C(=O)Nc2ccccc2Oc2ccccc2)cc1[N+](=O)[O-] | -0.3 | 5.3 | 4468 | -0.4 | 11.2 | 32.9
Cc1ccc2c(CNCc3ccco3)cc(=O)oc2c1 | -0.3 | 3.3 | 23320* | -2.6 | -0.4 | 34.7
CC(=O)NCCn1c(SCc2cc(F)ccc2F)nc2ccccc2c1=O | ? | -1.2 | 21737* | -6.2 | -1.1 | 12.8
Cc1ccc(CNC(=O)CNC(=O)c2ccc(C(C)(C)C)cc2)n1C | -2.9 | . | 6383 | -5.7 | 9.2 | .
CCCCOC(=O)CNc1n[nH]c(=S)[nH]c1=O | ? | -0.5 | 21415* | 0.0 | 6.2 | 15.2
COc1ccc(-c2c3c(nc4sc5c(Cl)nc(C)nc5c24)CCC3)cc1 | -0.3 | -1.9 | 3144 | 2.4 | -2.1 | 15.5
CC(/C=N/NC(=O)Cc1cccs1)=C\c1ccco1 | ? | 0.0 | 21994* | 0.5 | 0.7 | 21.4
O=C(c1cc(=O)c2ccccc2o1)N(Cc1ccccc1)C1CCS(=O)(=O)C1 (configuration not stated) | 1.8 | 2.4 | 5931 | 3.6 | 0.2 | 3.9
Cc1cccc(NS(=O)(=O)c2ccc(Cl)cc2)n1 | -2.0 | 4.6 | 4443 | -5.1 | ? | -5.4
C[C@H](CO)N1C[C@H](C)[C@@H](CN(C)C(=O)Nc2ccc(C(F)(F)F)cc2)Oc2c(NS(=O)(=O)c3ccccc3)cccc2C1=O | -0.2 | . | 4242 | 0.7 | 1.7 | .
CCOC(=O)C1=CCN(S(=O)(=O)c2ccccc2F)C1c1ccc(Cl)c(Cl)c1 (configuration not stated) | -0.8 | . | 5703 | -0.8 | -11.7 | .
CCOc1ccc2nc(NC(=S)NCc3ccccc3)sc2c1 | 1.9 | -7.7 | 20242* | 0.3 | 2.1 | 6.3
CCOc1ccc2nc(Nc3nc(CSc4nnnn4-c4ccccc4)cc(=O)[nH]3)nc(C)c2c1 | ? | -0.9 | 20506* | 2.7 | 0.7 | 2.6
O=C(/C=C/c1ccc(Cl)cc1)NCCSc1ccccc1 | ? | -2.4 | 19211* | -4.1 | 2.1 | 13.9
CSc1ccccc1NC(=O)c1ccccc1N(Cc1ccccc1)S(C)(=O)=O | 8.9 | 2.6 | 19711* | -11.0 | 10.9 | -19.4
CC(C)=CCC[C@H](C)C[C@@H]1Cc2[nH][nH]c(=O)c2[C@H](c2ccc(Cl)cc2)O1 | 0.8 | . | 5807 | 4.8 | -8.2 | .
O=C(Nc1cc(SCCO)cc([N+](=O)[O-])c1)c1ccc(Br)o1 | 0.2 | 4.6 | 2195 | -1.4 | -2.7 | -14.8
C=CCN1C(=O)/C(=C\C=C2\N(C)c3ccccc3C2(C)C)SC1=S | 41.0* | -5.3 | 4733 | 22.9 | 9.8 | -8.8
CCCCC(=O)NCCc1ccc(S(N)(=O)=O)cc1 | -0.6 | 0.2 | 16934* | -1.6 | -1.9 | -9.6
O=C(Cn1c(/C=C/c2ccccc2)nc2ccccc21)Nc1ccc(F)cc1 | -1.0 | -4.4 | 9421 | -2.5 | -4.4 | 50.8*
CCCCn1c(=O)c2c(nc3n2CCCN3Cc2ccccc2)n(C)c1=O | -4.3 | -0.4 | 3569 | -8.6 | -5.9 | 58.2*
CCn1c(COc2ccccc2)nnc1SCC(=O)CC(=O)Nc1ccccc1OC | 1.8 | 0.9 | 21864* | -1.1 | 2.1 | 17.6
CC(=NCCCO)c1c(O)[nH]c(=O)[nH]c1=O | -0.3 | -0.1 | 6289 | 3.3 | 4.8 | 13.1
CCCCn1c(O)c(C(CC)=Nc2ccc3c(c2)CCC3)c(=O)[nH]c1=O | 7.8 | -3.5 | 16607* | -12.0 | 8.7 | 5.0
SMILES | BoNT A protease | 3CLpro inhibitor | Autofluor counter | Anthrax LF inh2 | BoNT-F LC inh | VHR inh abs
N#C/C(=C/c1ccc(F)cc1)c1nc(CCN2C(=O)c3ccccc3C2=O)cs1 | -2.1 | 2.7 | 16963* | -2.8 | -7.1 | -0.9
c1ccc(-c2csc(Nc3ncccn3)n2)cc1 | -1.1 | 5.4 | 2637 | 0.3 | 1.1 | 55.4*
O=C(CN1CCN(c2ccccn2)CC1)N1c2ccccc2Sc2ccc(C(F)(F)F)cc21 | -3.6 | 5.8 | 17711* | -2.3 | -6.8 | 17.9
COc1ccccc1-c1noc(CCC(=O)Nc2cccnc2)n1 | 0.9 | . | 4354 | -3.9 | 9.0 | .
COc1ccc(NC(=S)N(C(C)C)C2CCN(C(C)C)CC2)cc1Cl | . | -3.1 | . | . | . | 52.6*
CCCCOC(=O)Nc1ccc(S(=O)(=O)Nn2cnnc2)cc1 | ? | 1.7 | 29599* | -4.7 | -20.0 | 10.9
O=C(Nc1ccc(O)cc1)C1CC=CCC1 (configuration not stated) | ? | -2.5 | 18689* | -4.2 | -14.4 | 9.6
O=C1CNC(=O)N1CC(=O)N1CCCc2ccccc21 | ? | 0.2 | 20063* | 3.4 | 1.7 | 16.1
CC(=O)N1CCCc2cc(S(=O)(=O)N3CCCC(C(=O)Nc4cccc(C)c4)C3)ccc21 (configuration not stated) | -0.9 | -2.2 | 5724 | -3.2 | -5.5 | 54.2*
Cc1ccc(Cn2ccc(NC(=O)c3cc(-c4ccco4)on3)n2)cc1 | 5.8 | 1.7 | 21800* | -6.4 | 5.3 | 3.8
CC1(C)O[C@@H]2[C@H](O1)[C@@H](CO)O[C@H]2n1ccc(=O)[nH]c1=O | 0.0 | . | 3922 | -1.9 | 1.4 | .
CCCCn1c(N)c(N(CC(C)C)C(=O)CSCC(=O)Nc2ccc(C)cc2)c(=O)[nH]c1=O | -0.8 | . | 6636 | -3.0 | 6.3 | .
COc1ccc(Cl)cc1NC(=O)CSc1nc2sccc2c(=O)[nH]1 | -0.1 | -4.5 | 2738 | -1.3 | 2.7 | -0.5
COc1ccc(/C(N)=N/OC(=O)CN(C)S(=O)(=O)c2ccc(C)cc2)cc1 | 1.6 | -0.6 | 3071 | 3.7 | -2.9 | -3.9
O=c1[nH]cnc2c1sc1nc(-c3ccccc3)c3c(c12)CCCC3 | -0.2 | 0.4 | 2248 | 0.2 | 1.9 | 10.3
CCNc1cc(N2CCN(C)CC2)ccc1[N+](=O)[O-] | 0.2 | -5.4 | 4115 | -2.2 | -3.6 | 6.9
CC(SCc1ccccc1)C(=O)Nc1ccccc1F (configuration not stated) | . | -2.2 | . | . | . | 20.7
CCn1nnc(NC(=O)COc2cc(C)ccc2C(C)C)n1 | -1.9 | 2.4 | 20175* | -1.5 | -4.5 | -11.0
CC1CCCN(CC(O)CN)C1 (configuration not stated) | -14.0 | 0.8 | 17684* | -18.2 | -41.2 | 8.8
CC(C)C[C@H](NC(=O)C1CCN(S(=O)(=O)c2ccccc2)CC1)C(=O)NCc1ccccn1 | 0.3 | -5.8 | 5272 | -0.7 | -1.2 | 1.8
